# Results from PubChem BioAssay (NCATS).
# “And” between values parts separate entries of the source, which are not always exact repeats. Identical values can stand only once. Unmarked numbers belong to inactive results. Inconclusive results are not listed. A call without a number means that no potency is given here. The source made the active and inactive calls. Unless noted, the call rests on the fitted dose curve; in most records, active means well fitted curve in the direction sought with a large enough effect; inconclusive means small, poorly fitted or top-dose-only effect, or another doubt; inactive means no such curve, though single readings can be large; an effect the other way counts as inactive or inconclusive.
# Assays:
# WaGa = experiment: qHTS assay to identify novel small-molecules to repurpose for Merkel cell carcinoma treatment (AID 1296009); conditions: MCC and control cell lines, CellTiter-Glo viability, 72 h; series mostly up to 46 µM; further: nearly all actives have a fitted effect of over 60% in size; further: potency means the concentration at half of the fitted maximal effect
# Method in brief: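 72 hr, 37 degree celsius; NPC 8-pt / MIPE 11-pt dose response; compound pinned in DMSO; CellTiter-Glo, 10 min RT, luminescence; normalized to no-cell and DMSO controls.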
# C33A = experiment: Primary qHTS to identify gynecologic anti-cancer compounds using libraries of approved drugs and bioactive compounds (AID 1345084); conditions: Gynecologic cancer cell panel viability, ATPlite luminescence, 48 h; series mostly up to 57.5 µM; further: nearly all actives have a fitted effect of over 55% in size
# Method in brief: (§1)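 Measured: luminescence after ATPlite addition (15 min, RT). Exposure: 48 h, 37 C, 5% CO2.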
# CAOV3 = experiment: as above; conditions: Gynecologic cancer cell panel viability, ATPlite luminescence, 48 h; series mostly up to 57.5 µM
# Method in brief: as §1
# CASKI = experiment: as above; conditions: Gynecologic cancer cell panel viability, ATPlite luminescence, 48 h; series mostly up to 57.5 µM
# Method in brief: as §1
# Es-2 = experiment: as above; conditions: Gynecologic cancer cell panel viability, ATPlite luminescence, 48 h; series mostly up to 57.5 µM
# Method in brief: as §1
# HeLa = experiment: as above; conditions: Gynecologic cancer cell panel viability, ATPlite luminescence, 48 h; series mostly up to 57.5 µM
# Method in brief: as §1
# Hek293T = experiment: as above; conditions: Gynecologic cancer cell panel viability, ATPlite luminescence, 48 h, control line for the selectivity index; series mostly up to 57.5 µM
# Method in brief: as §1
# JEG-3 = experiment: as above; conditions: Gynecologic cancer cell panel viability, ATPlite luminescence, 48 h; series mostly up to 57.5 µM
# Method in brief: as §1
# OV90 = experiment: as above; conditions: Gynecologic cancer cell panel viability, ATPlite luminescence, 48 h; series mostly up to 57.5 µM
# Method in brief: as §1
# PA-1 = experiment: as above; conditions: Gynecologic cancer cell panel viability, ATPlite luminescence, 48 h; series mostly up to 57.5 µM
# Method in brief: as §1
# Tov-21-G = experiment: as above; conditions: Gynecologic cancer cell panel viability, ATPlite luminescence, 48 h; series mostly up to 57.5 µM
# Method in brief: as §1
# Tov112D = experiment: as above; conditions: Gynecologic cancer cell panel viability, ATPlite luminescence, 48 h; series mostly up to 57.5 µM
# Method in brief: as §1
# [1] = Drug repurposing screens with cells derived from glioblastoma tumor samples (AID 1345199); conditions: GBM patient neurospheres viability, ATP luminescence, 48 h; further: nearly all actives have a fitted effect of over 40% in size; further: potency means the concentration at half of the fitted maximal effect
# Method in brief: (§2)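 Four patient lines of CD133+ GBM neurospheres were screened at several concentrations; hits were retested in those lines plus three slower-growing GBM lines, using 48-hour treatment and ATP-based viability.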
# astro = experiment: as above; conditions: viability, ATP luminescence, 48 h; series mostly up to 45.9 µM
# Method in brief: as §2
# [2] = molecular target: Nuclear receptor subfamily 1 group I member 2 (Rattus norvegicus) (UniProt Q9R1A7); experiment: qHTS assay for small molecule activators of the rat pregnane X receptor (rPXR) signaling pathway (AID 651751; call rule not given here); conditions: rPXR reporter cells, luciferase (One-Glo), 24 h
# [3] = qHTS assay for small molecule activators of the human pregnane X receptor (PXR) signaling pathway (AID 720659; call rule not given here)
# SKOV3 = experiment: Primary qHTS to identify gynecologic anti-cancer compounds using libraries of approved drugs and bioactive compounds (AID 1345084); conditions: Gynecologic cancer cell panel viability, ATPlite luminescence, 48 h; series mostly up to 57.5 µM; further: nearly all actives have a fitted effect of over 55% in size
# Method in brief: as §1
# [4] = at 45.9 µM (top of the series), tumour line B
# [5] = at 45.9 µM (top of the series), tumour line D
# [6] = at 46 µM (top of the series), tumour line A
# [7] = at 46.1 µM (top of the series), tumour line C
# Sequence of Nuclear receptor subfamily 1 group I member 2 (Rattus norvegicus) (Q9R1A7 whole entry, looked up): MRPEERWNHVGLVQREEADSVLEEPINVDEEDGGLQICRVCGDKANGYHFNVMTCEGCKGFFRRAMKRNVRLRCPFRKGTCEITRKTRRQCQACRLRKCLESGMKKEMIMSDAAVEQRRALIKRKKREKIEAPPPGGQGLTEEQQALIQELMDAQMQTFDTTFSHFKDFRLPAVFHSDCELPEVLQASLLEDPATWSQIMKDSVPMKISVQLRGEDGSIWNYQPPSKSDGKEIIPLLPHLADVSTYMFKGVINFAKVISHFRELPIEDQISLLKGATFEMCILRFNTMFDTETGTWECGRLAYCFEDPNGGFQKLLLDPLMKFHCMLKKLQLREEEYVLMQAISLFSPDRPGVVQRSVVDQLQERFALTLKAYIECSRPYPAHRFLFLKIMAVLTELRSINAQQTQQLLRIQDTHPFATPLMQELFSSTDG
smiles,measurement,setting,value
Nc1ccc(S(=O)(=O)Nc2nccs2)cc1,Potency,WaGa,inactive
same,Potency,C33A,inactive
same,Potency,CAOV3,inactive
same,Potency,CASKI,inactive
same,Potency,Es-2,inactive
same,Potency,HeLa,inactive
same,Potency,Hek293T,inactive
same,Potency,JEG-3,inactive
same,Potency,OV90,inactive
same,Potency,PA-1,inactive
same,Potency,Tov-21-G,inactive
same,Potency,Tov112D,inactive
same,"activity, negative = cell killing",[1]; [4],-4.74%
same,"activity, negative = cell killing",[1]; [5],-5.75%
same,"activity, negative = cell killing",[1]; [6],-21.1%
same,"activity, negative = cell killing",[1]; [7],-7.84%
same,Potency,astro,inactive
same,max response,[2],-1.7%
same,outcome,[3],inactive
CC(=O)Nc1ccc(/C=N/NC(N)=S)cc1,Potency,WaGa,inactive
same,Potency,C33A,inactive
same,Potency,CAOV3,inactive
same,Potency,CASKI,inactive
same,Potency,Es-2,inactive
same,Potency,HeLa,inactive
same,Potency,Hek293T,inactive
same,Potency,JEG-3,inactive
same,Potency,OV90,inactive
same,Potency,PA-1,inactive
same,Potency,Tov-21-G,inactive
same,Potency,Tov112D,inactive
same,"activity, negative = cell killing",[1]; [4],-6.76% and -4.79%
same,"activity, negative = cell killing",[1]; [5],-13.7% and -15.9%
same,"activity, negative = cell killing",[1]; [6],-28.2%
same,"activity, negative = cell killing",[1]; [7],-27.6% and -20.2%
same,Potency,astro,inactive
CCCc1c(OCCCCc2nn[nH]n2)ccc(C(C)=O)c1O,Potency,WaGa,inactive
same,Potency,C33A,inactive
same,Potency,CAOV3,inactive
same,Potency,CASKI,inactive
same,Potency,Es-2,inactive
same,Potency,HeLa,inactive
same,Potency,Hek293T,inactive
same,Potency,JEG-3,inactive
same,Potency,OV90,inactive
same,Potency,PA-1,inactive
same,Potency,SKOV3,inactive
same,Potency,Tov-21-G,inactive
same,Potency,Tov112D,inactive
same,Potency,astro,25.1 µM (active)
same,max response,[2],-2.11%
Cc1cc(C(C#N)c2ccc(Cl)cc2)c(Cl)cc1NC(=O)c1cc(I)cc(I)c1O (configuration not stated),Potency,WaGa,10.6 µM (active)
same,Potency,C33A,inactive
same,Potency,CAOV3,inactive
same,Potency,CASKI,inactive
same,Potency,Es-2,inactive
same,Potency,HeLa,inactive
same,Potency,Hek293T,inactive
same,Potency,JEG-3,inactive
same,Potency,OV90,inactive
same,Potency,PA-1,inactive
same,Potency,SKOV3,inactive
same,Potency,Tov-21-G,inactive
same,Potency,Tov112D,inactive
same,Potency,astro,3.98 µM (active)
CC(C(O)c1ccc(O)cc1)N1CCC(Cc2ccccc2)CC1 (configuration not stated),Potency,WaGa,inactive
same,Potency,C33A,inactive
same,Potency,CAOV3,inactive
same,Potency,CASKI,inactive
same,Potency,Es-2,inactive
same,Potency,HeLa,inactive
same,Potency,Hek293T,inactive
same,Potency,JEG-3,inactive
same,Potency,PA-1,inactive
same,Potency,SKOV3,inactive
same,Potency,Tov-21-G,inactive
same,Potency,Tov112D,inactive
same,"activity, negative = cell killing",[1]; [7],-15.9%
same,Potency,[1]; tumour line A,2.82 µM (active)
same,Potency,[1]; tumour line B,35.5 µM (active)
same,Potency,[1]; tumour line D,12.6 µM (active)
same,Potency,astro,inactive
C[C@](N)(Cc1ccc(O)cc1)C(=O)O,"activity change, negative = cytotoxicity",WaGa,-0.23% [at 4.84 µM]
same,"activity change, negative = cytotoxicity",C33A,11.8% [at 6.55 µM]
same,"activity change, negative = cytotoxicity",CAOV3,1.31% [at 6.55 µM]
same,"activity change, negative = cytotoxicity",CASKI,2.23% [at 6.55 µM]
same,"activity change, negative = cytotoxicity",Es-2,-8.81% [at 6.55 µM]
same,"activity change, negative = cytotoxicity",HeLa,0.756% [at 6.55 µM]
same,"activity change, negative = cytotoxicity",Hek293T,-0.946% [at 6.55 µM]
same,"activity change, negative = cytotoxicity",JEG-3,2.69% [at 6.55 µM]
same,"activity change, negative = cytotoxicity",OV90,0.672% [at 6.55 µM]
same,"activity change, negative = cytotoxicity",PA-1,12.1% [at 6.55 µM]
same,"activity change, negative = cytotoxicity",Tov-21-G,-3.06% [at 6.55 µM]
same,"activity change, negative = cytotoxicity",Tov112D,0.865% [at 6.55 µM]
same,"activity, negative = cell killing",[1]; [4],-4.97%
same,"activity, negative = cell killing",[1]; [5],3.89%
same,"activity, negative = cell killing",[1]; [6],-16.9%
same,"activity, negative = cell killing",[1]; [7],0.308%
same,Potency,astro,inactive
O=C(CCCN1CCN(c2ccccn2)CC1)c1ccc(F)cc1,Potency,WaGa,inactive
same,Potency,C33A,inactive
same,Potency,CAOV3,inactive
same,Potency,CASKI,inactive
same,Potency,Es-2,inactive
same,Potency,HeLa,inactive
same,Potency,Hek293T,inactive
same,Potency,JEG-3,inactive
same,Potency,OV90,inactive
same,Potency,PA-1,inactive
same,Potency,SKOV3,inactive
same,Potency,Tov-21-G,inactive
same,Potency,Tov112D,inactive
same,"activity, negative = cell killing",[1]; [4],-17%
same,Potency,[1]; tumour line A,8.91 µM (active)
same,Potency,astro,inactive
NC1CCN(c2cccc(Cl)n2)CC1,Potency,WaGa,inactive
same,Potency,C33A,inactive
same,Potency,CAOV3,inactive
same,Potency,CASKI,inactive
same,Potency,Es-2,inactive
same,Potency,HeLa,inactive
same,Potency,Hek293T,inactive
same,Potency,JEG-3,inactive
same,Potency,OV90,inactive
same,Potency,SKOV3,inactive
same,Potency,Tov-21-G,inactive
same,Potency,Tov112D,inactive
same,"activity, negative = cell killing",[1]; [4],-8.95%
same,"activity, negative = cell killing",[1]; [5],3.86%
same,"activity, negative = cell killing",[1]; [7],-16%
same,Potency,[1]; tumour line A,11.2 µM (active)
same,Potency,astro,inactive
COC(=O)[C@H]1[C@H]2C[C@@H]3c4[nH]c5cc(OC)ccc5c4CCN3C[C@H]2C[C@@H](OC(=O)COc2ccc(OC)cc2)[C@@H]1OC,Potency,WaGa,inactive
same,Potency,C33A,inactive
same,Potency,CAOV3,inactive
same,Potency,CASKI,inactive
same,Potency,Es-2,inactive
same,Potency,HeLa,inactive
same,Potency,Hek293T,inactive
same,Potency,JEG-3,inactive
same,Potency,OV90,inactive
same,Potency,PA-1,inactive
same,Potency,SKOV3,inactive
same,Potency,Tov-21-G,inactive
same,Potency,Tov112D,inactive
same,"activity, negative = cell killing",[1]; [4],-20.4%
same,Potency,[1]; tumour line A,11.2 µM (active)
same,Potency,astro,inactive
CN(C)CCCN1c2ccccc2CCc2ccccc21,Potency,WaGa,23.7 µM (active)
same,Potency,C33A,inactive
same,Potency,CAOV3,inactive
same,Potency,CASKI,inactive
same,Potency,JEG-3,inactive
same,"activity, negative = cell killing",[1]; [7],-2.23%
same,Potency,[1]; tumour line A,4.47 µM (active)
same,Potency,[1]; tumour line D,12.6 µM (active)
C[C@H]1O[C@H](O[C@H]2[C@H](O)[C@@H](O)[C@@H](O[C@H]3[C@H](O)[C@@H](O)[C@H](O)O[C@@H]3CO)O[C@@H]2CO)[C@H](O)[C@@H](O)[C@@H]1N[C@H]1C=C(CO)[C@@H](O)[C@H](O)[C@H]1O,Potency,WaGa,inactive
same,Potency,C33A,inactive
same,Potency,CAOV3,inactive
same,Potency,CASKI,inactive
same,Potency,Es-2,inactive
same,Potency,HeLa,inactive
same,Potency,Hek293T,inactive
same,Potency,JEG-3,inactive
same,Potency,OV90,inactive
same,Potency,PA-1,inactive
same,Potency,Tov-21-G,inactive
same,Potency,Tov112D,inactive
same,"activity, negative = cell killing",[1]; [4],-6.62%
same,"activity, negative = cell killing",[1]; [5],5.79%
same,"activity, negative = cell killing",[1]; [7],-10.2%
same,Potency,astro,inactive
CC1(C)CO[C@@H](CC(=O)O)CN1,Potency,WaGa,inactive
same,Potency,C33A,inactive
same,Potency,CAOV3,inactive
same,Potency,CASKI,inactive
same,Potency,Es-2,inactive
same,Potency,HeLa,inactive
same,Potency,JEG-3,inactive
same,Potency,OV90,inactive
same,Potency,PA-1,inactive
same,Potency,SKOV3,inactive
same,Potency,Tov-21-G,inactive
same,Potency,Tov112D,inactive
same,"activity, negative = cell killing",[1]; [4],-8.88%
same,"activity, negative = cell killing",[1]; [5],-5.5%
same,"activity, negative = cell killing",[1]; [6],-28.2%
same,"activity, negative = cell killing",[1]; [7],-15.1%
same,Potency,astro,inactive
CCOC(=O)c1ccc(O)cc1,Potency,WaGa,inactive
same,Potency,C33A,inactive
same,Potency,CAOV3,inactive
same,Potency,CASKI,inactive
same,Potency,Es-2,inactive
same,Potency,HeLa,inactive
same,Potency,Hek293T,inactive
same,Potency,JEG-3,inactive
same,Potency,OV90,inactive
same,Potency,PA-1,inactive
same,Potency,Tov-21-G,inactive
same,Potency,Tov112D,inactive
same,"activity, negative = cell killing",[1]; [4],-7.74%
same,"activity, negative = cell killing",[1]; [5],6.74%
same,"activity, negative = cell killing",[1]; [7],-0.513%
same,Potency,astro,inactive
same,max response,[2],1.86%
same,outcome,[3],inactive
